# Assay outcomes deposited in PubChem by several laboratories.
# Sampled rows, rich in hits. Any-hit rate of the full collection: about 2.2%.
# ANO1 activ – activators or potentiators of mouse TMEM16A chloride channel; Q8BHY3; B-score at 10 µM; AID 623877; HEK293 TMEM16A/YFP-H148Q/I152L, iodide quench fluorescence; stronger effect = lower value; 340,000 compounds, 0.3% hits;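 active = fluorescence-ratio B-score plate-corrected deviation score at least 3 library SD below zero, with starting fluorescence score within 5 deviations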;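 also: channel opened by trigger with iodide after compound preincubation; score built on the fluorescence ratio of max minus min over baseline; more negative score means more quench and so TMEM16A activation or potentiation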
# Target sequence (Q8BHY3 whole entry, looked up): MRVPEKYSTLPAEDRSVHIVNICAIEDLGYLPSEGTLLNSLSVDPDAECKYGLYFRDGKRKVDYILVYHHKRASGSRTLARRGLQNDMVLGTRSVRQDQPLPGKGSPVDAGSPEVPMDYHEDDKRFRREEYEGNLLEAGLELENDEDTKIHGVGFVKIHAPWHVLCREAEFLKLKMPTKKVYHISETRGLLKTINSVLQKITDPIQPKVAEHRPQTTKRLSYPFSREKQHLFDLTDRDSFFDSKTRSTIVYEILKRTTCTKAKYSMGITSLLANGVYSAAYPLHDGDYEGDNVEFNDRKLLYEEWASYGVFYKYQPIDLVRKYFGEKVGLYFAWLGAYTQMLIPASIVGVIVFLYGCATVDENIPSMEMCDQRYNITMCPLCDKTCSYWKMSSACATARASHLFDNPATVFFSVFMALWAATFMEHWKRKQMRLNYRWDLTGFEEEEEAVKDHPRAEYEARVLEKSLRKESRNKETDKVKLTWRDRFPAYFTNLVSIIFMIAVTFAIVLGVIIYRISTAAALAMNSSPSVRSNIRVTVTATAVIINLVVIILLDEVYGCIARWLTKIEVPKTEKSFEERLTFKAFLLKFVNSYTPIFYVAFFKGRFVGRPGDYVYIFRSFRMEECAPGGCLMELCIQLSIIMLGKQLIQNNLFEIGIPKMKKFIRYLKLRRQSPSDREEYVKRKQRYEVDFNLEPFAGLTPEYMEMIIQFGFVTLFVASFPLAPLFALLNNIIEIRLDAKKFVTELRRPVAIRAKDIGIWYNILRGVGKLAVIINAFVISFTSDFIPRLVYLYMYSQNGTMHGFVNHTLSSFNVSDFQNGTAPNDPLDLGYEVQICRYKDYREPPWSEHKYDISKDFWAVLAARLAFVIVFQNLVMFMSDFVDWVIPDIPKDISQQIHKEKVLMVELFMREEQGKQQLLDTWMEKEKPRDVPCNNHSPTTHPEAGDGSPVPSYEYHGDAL
# M1 PAM parental – M1 PAM counterscreen hit in parental CHO-K1 cells. ATP EC20, Fluo-8 calcium fluorescence; 0% at ATP EC20, 100% at ATP max. activation, % at 3 µM. 360,000 compounds, 0.02% hits;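 active = activation above the run cutoff, the mean activation of all test compounds plus 3 SD, cut at about 40% in these data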;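 also: peak over basal fluorescence ratio in a 140 s read after ATP addition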
# CHO-K1 Ca ag – M1 agonist counterscreen hit in parental CHO-K1 cells; activation, % at 3 µM; Fluo-8 calcium fluorescence; scaled to maximal ATP response, vehicle zero; AID 602248; 360,000 compounds, 0.48% hits; in the data active = activation above about 15%;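 also: untransfected CHO-K1 host cells lacking M1 receptor as counterscreen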
# CHO-K1 Ca antag – nonselective inhibitor or artifact in parental CHO-K1 cells; AID 602250; inhibition, % at 3 µM; ATP-induced calcium, Fluo-8 fluorescence; 360,000 compounds, 0.6% hits;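 active = inhibition above a per-plate cutoff, the plate's mean sample inhibition plus 3 SD, cut at about 24% in these data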;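 also: 0% = DMSO plus EC80 ATP and 100% = DMSO alone without ATP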
# NTR1 ag – NTR1 (human) agonism; P30989; NTR1-U2OS beta-arrestin-GFP spot imaging, agonist mode; activation, % at 20 µM; 330,000 compounds, 0.17% hits; AID 493036;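 active = activation at or above 40% of the spot to cytoplasm intensity ratio, with at least 20 cells analyzed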;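 also: 0% = DMSO without peptide and 100% = 100 nM NTR1 peptide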
# TMEM16A inh – inhibitors of mouse TMEM16A calcium-activated chloride channel; normalized B-score (activity score, 25-100; higher = stronger inhibition) at 10 µM; 310,000 compounds, 1.2% hits; AID 588511; HEK293 TMEM16A/YFP iodide influx fluorescence, ionomycin; Q8BHY3;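 active = ratio plate-corrected score three or more library SD toward inhibition, starting fluorescence score within five deviations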;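 also: score derived from kinetic fluorescence span divided by baseline fluorescence per well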
# * marks the source's active call; other numbers are inactive results; i = inactive; x = no result given.
SMILES,ANO1 activ,M1 PAM parental,CHO-K1 Ca ag,CHO-K1 Ca antag,NTR1 ag,TMEM16A inh
COc1ccc(/C=C/C(=O)c2cc(F)ccc2OC(=O)c2ccccc2)cc1OC,i,-7.0,0.1,24.2*,7.2,i
Cc1[nH]n(-c2ncc(-c3ccc(Cl)cc3)s2)c(=O)c1C(c1ccc(Cl)cc1)C(C#N)C#N (stereo unspecified),i,0.2,0.2,-8.2,4.7,100*
O=C(c1ccc2ccccc2c1)C1CCCN(C(=O)c2noc3c2CCCC3)C1 (stereo unspecified),i,10.9,3.8,-11.4,6.5,25*
COc1ccccc1Nc1nc2ccc(C)cc2cc1C#N,i,-5.6,-0.3,24.7*,5.4,i
O=C1NC[C@@H](CCCCN2C[C@H](Cc3ccccc3)N(CC3CCCCC3)C(=O)C2=O)N(CC2CCCCC2)C1=O,x,9.3,35.3*,-18.3,x,x
Cc1[nH]c2ccccc2c1C(=O)C(=O)N1CCN(c2cccc(Cl)c2)CC1,-52.8*,1.7,4.5,-15.5,4.0,i
CC(C)n1c(CNC(=O)c2ccccc2F)nnc1SCC(=O)NC1CCCCC1,i,0.7,0.0,-0.2,x,x
C=C1CC(Cn2cc(Br)c(=O)[nH]c2=O)(c2ccc(-c3ccccc3)cc2)OC1=O (stereo unspecified),i,-15.9,0.1,11.1,x,x
Cc1ccc(F)c(CNC(=O)C2CCC(=O)N(Cc3ccccn3)C2)c1F (stereo unspecified),i,0.0,0.3,26.8*,0.1,i
O=C(O)c1ccccc1C(=O)Nc1cccc([N+](=O)[O-])c1,i,-5.7,1.0,1.2,-1.5,i
COc1ccccc1NS(=O)(=O)c1cc(NC(=S)Nc2cc(C)cc(C)c2)ccc1Cl,-5.56*,18.7,1.3,-5.5,1.4,i
Cc1cccc(NC(=O)c2ccc(Cl)c(S(=O)(=O)N3CCc4ccccc43)c2)n1,i,2.4,2.0,-13.6,6.4,x
CCOc1cc(CNS(=O)(=O)c2ccc3c(c2)CC(=O)N3C)cc(OCC)c1OCC,-5.2*,1.4,0.3,1.7,2.0,i
CS(=O)(=O)N1CCc2cc(-c3csc(NC(=O)Cc4ccccc4)n3)ccc21,i,5.0,6.5,-6.5,10.9,25*
CCOC(=O)c1cnc2c(-c3ccc(Cl)cc3)c(C)nn2c1N,i,7.2,0.1,1.9,4.3,i
Cc1ccc(S(=O)(=O)N(C)c2ccc(OCC(=O)Nc3nc4c(ccc5ccccc54)s3)cc2)cc1,i,15.8,0.9,-4.7,0.5,i
CN(C)c1ccc(C=NN2C(=O)CSC2=S)c(Cl)c1,x,-3.2,9.8,8.8,x,x
C=CCNC(=O)c1onc(CSc2ccccc2)c1C(=O)O,i,13.8,1.3,-16.5,-3.1,i
CN(C)Cc1c(O)ccc2ccccc12,i,5.0,-0.6,22.1,-0.9,i
CN(C)CCCN(C(=O)c1cc2cc([N+](=O)[O-])ccc2s1)c1nc2cc3c(cc2s1)OCCO3,i,-26.4,0.6,0.0,26.3,i
O=C(Nc1cccc(F)c1)c1c(F)c(F)c(F)c(F)c1F,i,-6.2,5.9,24.1*,-0.2,i
O=C1NC[C@H](CCCCN2C[C@@H](Cc3ccccc3)N(CC3CCCCC3)C(=O)C2=O)N(CCC2CCCCC2)C1=O,x,5.7,26.3*,-15.9,x,x
COc1ccc(S(=O)(=O)N2CCOCC2)cc1NC(=O)CCCSc1ccccc1,x,15.6,0.7,-14.0,x,x
Cc1ccc(C(=O)NNC(=S)NC(=O)c2ccccc2)cc1,i,-30.5,70.3*,26.7*,2.2,100*
CCCOc1ccc(N2C(=O)CC(N3CCN(c4ccc([N+](=O)[O-])cc4)CC3)C2=O)cc1 (stereo unspecified),i,12.0,24.7*,1.8,2.8,i
SMILES,ANO1 activ,M1 PAM parental,CHO-K1 Ca ag,CHO-K1 Ca antag,NTR1 ag,TMEM16A inh
C1CCN(CC2CCCCN2)CC1 (stereo unspecified),i,-3.2,0.8,-9.0,x,x
CCn1cc(/C=C(\NC(=O)c2ccccc2OC)C(=O)NCCN2CCOCC2)c2ccccc21,x,-2.7,0.9,10.8,x,x
CC(=O)Nn1cnc2c(c1=O)C1(CCCC1)Cc1ccccc1-2,i,10.1,0.1,5.4,-3.3,i
CC(C)NC(=O)C1(C)CCN1C(=O)c1ccccc1 (stereo unspecified),x,5.8,0.7,9.9,x,x
O=C(c1cc(-c2ccccc2Cl)nc2ccc(Br)cc12)N1CCN(c2ccccn2)CC1,i,-20.8,3.2,14.8,17.3,25*
Cn1c(CC(O)c2nc3ccccc3n2C)nc2ccccc21 (stereo unspecified),x,0.5,0.5,9.5,x,x
O=C(CN1CCc2ccccc2C1)Nc1ccc(Br)cc1,i,8.4,0.2,-5.7,-0.3,i
CC(NC(=O)c1ccccc1NC(=O)CN1CCc2ccccc2C1)c1ccccc1 (stereo unspecified),i,40.3*,7.1,-13.2,8.3,i
COc1cccc(C(O)c2nc(-c3cnn(C)c3)cs2)c1 (stereo unspecified),x,-6.5,0.9,6.2,x,x
O=C(NCCN1CCC(n2c(=O)[nH]c3ccccc32)CC1)C(c1ccccc1)c1ccccc1,x,15.0,1.2,-10.2,x,x
O=C1CCCN2N=C(SCC(=O)Nc3cccc(C(F)(F)F)c3)SC2=N1,i,-11.1,15.0,26.0*,0.2,i
CCOC(=O)CN1C(=O)NC(C)(c2ccc(OC(F)F)cc2)C1=O (stereo unspecified),i,16.3,2.8,-12.9,0.9,25*
Cc1ccc(S(=O)(=O)c2c(C)nn(C(C)(C)C)c2OC(=O)C2CCCC2)cc1,i,24.4,3.7,0.4,4.4,25*
O=C(Cc1c(Cl)cccc1Cl)NCCc1ccc(Cl)cc1,i,-8.9,-0.4,11.9,2.1,i
CCCC(=O)NC(Nc1ccccc1F)C(Cl)(Cl)Cl (stereo unspecified),x,x,x,x,-0.8,100*
COc1ccccc1S(=O)(=O)N(C)C[C@@H]1OCc2cnnn2CCCC(=O)N([C@H](C)CO)C[C@@H]1C,x,17.6,0.3,-11.4,x,x
CC(C)=CC1C(C(=O)Nc2ccc(S(=O)(=O)N3CCOCC3)cc2)C1(C)C (stereo unspecified),-4.88*,-15.1,0.5,-0.6,1.2,i
Cc1cc(Cl)ccc1C(O)c1ncc(-c2cccc3ccccc23)[nH]1 (stereo unspecified),x,-1.9,0.5,4.1,x,x
